In the library only some 12% were active in any assay of this set; here they are far more common.
HP1b binding inh – blocks HP1-beta chromodomain binding to methylated histone tails; P83916; AlphaScreen HP1-beta / biotin-H3K9me3 peptide binding; Potency, µM (highest dose often 114 µM), most hits filed as inhibitors; 390,000 compounds, 0.56% hits; AID 540317; note: nearly all actives have a fitted effect of over 70% in size
Target sequence (P83916 whole entry, looked up): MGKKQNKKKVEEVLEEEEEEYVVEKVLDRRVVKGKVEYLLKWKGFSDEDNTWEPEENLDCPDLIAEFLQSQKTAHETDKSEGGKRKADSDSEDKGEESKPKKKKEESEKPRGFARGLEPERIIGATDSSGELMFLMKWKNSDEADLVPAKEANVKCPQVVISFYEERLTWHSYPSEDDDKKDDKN
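Compound inhibition of the preformed complex between 50 nM HP1-beta and 50 nM biotinylated H3K9me3 peptide was read by AlphaScreen. Buffer was PBS pH 7.4 with 0.01% Tween-20. Incubations ran 30 min at room temperature, with 10 ug/mL donor/acceptor beads.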
G9a inh-1 – G9a (human) methyltransferase inhibition; Q96KQ7; G9a H3K9 monomethylation, AlphaScreen, 2 h; Potency, µM (top dose mostly 102 µM), actives largely listed as inhibitors; 350,000 compounds, 8.8% hits; AID 504332; note: nearly all actives have a fitted effect of over 75% in size
Target sequence (Q96KQ7 913-1193 limits assumed): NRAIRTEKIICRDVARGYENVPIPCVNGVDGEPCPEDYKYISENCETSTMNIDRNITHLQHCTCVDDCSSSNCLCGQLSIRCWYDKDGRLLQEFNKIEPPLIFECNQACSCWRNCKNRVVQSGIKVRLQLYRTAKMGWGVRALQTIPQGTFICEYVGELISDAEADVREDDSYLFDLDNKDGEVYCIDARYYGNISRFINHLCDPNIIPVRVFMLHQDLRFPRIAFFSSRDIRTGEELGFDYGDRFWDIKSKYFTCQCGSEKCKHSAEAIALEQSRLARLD
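Signal arises when biotinylated H3K9 peptide, once monomethylated, bridges streptavidin donor and antibody-captured acceptor beads. Enzyme at 20 nM was preincubated 15 min with test compounds; peptide 500 nM and SAM 20 uM then reacted for 2 h.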
Sfp PPTase inh – blocks B. subtilis Sfp PPTase activity. Q9F4F7. Biochemical Sfp PPTase activity, qHTS. Potency, µM, hits mostly inhibitors. 310,000 compounds, 3.5% hits. AID 1490;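 note: the enzyme is Sfp with the accession as filed and its product quenches rhodamine fluorescence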
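Compounds were incubated with enzyme (final 15 nM) for 15 min at room temperature before substrate addition started the reaction. Fluorescence at 525 nm excitation, 598 nm emission was recorded immediately and after 30 minutes.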
L3MBTL1 inh-1 – blocks human L3MBTL1 | Q9Y468 | AlphaScreen L3MBTL1–H3K9me1 peptide binding | Potency, µM (titrated, usually from 57.1 µM), most hits filed as inhibitors | 230,000 compounds, 0.66% hits | AID 485360; note: nearly all actives have a fitted effect of over 60% in size
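Read-out is AlphaScreen signal from streptavidin donor and nickel chelate acceptor beads (10 ug/mL final each) bridging L3MBTL1 (50 nM) and biotinylated K9-monomethylated H3(1-15) peptide (75 nM), after 30 min compound exposure at room temperature.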
JMJD2A Tudor – JMJD2A Tudor domain (human) inhibition | AlphaScreen JMJD2A-Tudor / H3K4me3 peptide binding | Potency, µM (doses to about 114 µM), most hits filed as inhibitors | 390,000 compounds, 4.4% hits | AID 504339; note: nearly all actives have a fitted effect of over 50% in size
BAZ2B inh – BAZ2B (human) inhibition; Q9UIF8; AlphaScreen BAZ2B-H3K14Ac peptide displacement; Potency, µM (doses to about 114 µM), hits mostly inhibitors; 360,000 compounds, 4.4% hits; note: nearly all actives have a fitted effect of over 60% in size
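Compounds, titrated to a top concentration of 110 uM, were incubated 30 min at room temperature with preformed BAZ2B/acetyl-K14 H3 peptide complex (50 nM each). Proximity signal was measured by AlphaScreen after 20 min with beads.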
Sfp inh conf – confirmation of Bacillus subtilis Sfp PPTase inhibitors | AID 2701 | 380 compounds, 79% hits | Potency, µM (doses to about 114 µM), most hits filed as inhibitors | Sfp PPTase enzymatic assay, qHTS titration | shares compounds with Sfp PPTase inh
Target sequence (Q9F4F7 whole entry, looked up): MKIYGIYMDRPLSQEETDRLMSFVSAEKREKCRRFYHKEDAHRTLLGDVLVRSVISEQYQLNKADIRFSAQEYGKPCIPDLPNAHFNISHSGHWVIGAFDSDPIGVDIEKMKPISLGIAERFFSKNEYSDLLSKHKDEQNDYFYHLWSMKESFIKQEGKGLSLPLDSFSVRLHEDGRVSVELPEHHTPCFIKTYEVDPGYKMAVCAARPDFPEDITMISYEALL
Sfp gel assay – Blocks Sfp PPTase activity, gel read-out | shares compounds with Sfp PPTase inh | Potency, µM, hits mostly inhibitors | purified Sfp, gel-based phosphopantetheinylation read-out | 210 compounds, 20% hits;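 active = potency below 100 µM; inconclusive = dose-dependent response but potency above 100 µM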;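 note: potency is an IC50 for inhibitors of Sfp transfer activity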
L3MBTL1 inh-2 – validation of human L3MBTL1 methyl-lysine binding inhibitors; AID 540279; L3MBTL1 methyl-lysine binding inhibition, biochemical qHTS; shares compounds with L3MBTL1 inh-1; Potency, µM, actives largely listed as inhibitors; 500 compounds, 91% hits; note: nearly all actives have a fitted effect of over 70% in size
AlphaScreen ctr2 – interferes with AlphaScreen signal in L3MBTL1 counterscreen | shares compounds with L3MBTL1 inh-1 | AlphaScreen counterscreen, signal inhibition | Potency, µM (highest dose often 57.1 µM), hits mostly inhibitors | 500 tested, under 10 active | AID 602224
G9a inh-2 – inhibits human G9a histone lysine methyltransferase, hit confirmation | shares compounds with JMJD2A Tudor | G9a H3K9 monomethylation, AlphaScreen, 2 h | Potency, µM, hits mostly inhibitors | 370 compounds, 89% hits; note: nearly all actives have a fitted effect of over 65% in size
Large screens that a line does not name were inactive (follow-up assays come after a bar, where shown). Unless noted, calls come from the whole dose curve; as a rule, active = well fitted curve in the direction sought with a large enough effect; inconclusive = small, poorly fitted or top-dose-only effect, or another doubt; inactive = no such curve, though single readings can be large; an effect the other way counts as inactive or inconclusive.

C[C@@H]1CN=C2N(CCNC(=O)CCC3CCCCC3)[C@H](Cc3ccc(O)cc3)CN21	Sfp PPTase inh 15.8µM, JMJD2A Tudor 50.1µM | Sfp inh conf inconclusive
COc1ccccc1/C=c1\sc2nc(-c3ccco3)nn2c1=O	HP1b binding inh 50µM, G9a inh-1 20µM, Sfp PPTase inh 2µM, L3MBTL1 inh-1 13µM, JMJD2A Tudor 18µM, BAZ2B inh 35µM | Sfp inh conf 42µM | Sfp gel assay inconclusive | L3MBTL1 inh-2 12 | AlphaScreen ctr2 inactive
CCS(=O)(=O)N1Cc2ccccc2CC1C(=O)Nc1nnc(SCc2ccc(C#N)cc2)s1 (stereo not drawn)	G9a inh-1 45µM, L3MBTL1 inh-1 18µM | L3MBTL1 inh-2 3.4 | AlphaScreen ctr2 inactive
Cc1ccc(CNC(C)(C)CO)cc1	G9a inh-1 inconclusive
COc1ccc(Br)cc1CNc1ccc(O)cc1	HP1b binding inh inconclusive, G9a inh-1 inconclusive, Sfp PPTase inh 20µM, L3MBTL1 inh-1 inconclusive, JMJD2A Tudor inconclusive, BAZ2B inh 40µM | Sfp inh conf inconclusive | Sfp gel assay inconclusive | G9a inh-2 3.2
Cc1ccnc(NC(=S)N2CCN(c3cccc(C(F)(F)F)c3)CC2)c1	G9a inh-1 1µM, Sfp PPTase inh 2.5µM, JMJD2A Tudor 1µM, BAZ2B inh 20µM (no result: L3MBTL1 inh-1) | Sfp inh conf 15µM | G9a inh-2 0.28
CCC(C)n1c(SCc2ccc(F)cc2Cl)nc2ccsc2c1=O (stereo not drawn)	none (no result: Sfp PPTase inh, L3MBTL1 inh-1)
COc1ccccc1CNc1ccc(N2CCCCC2)cc1	HP1b binding inh 32µM, G9a inh-1 inconclusive, Sfp PPTase inh 18µM, L3MBTL1 inh-1 inconclusive, JMJD2A Tudor 32µM, BAZ2B inh 13µM | Sfp inh conf 47µM | Sfp gel assay inactive | G9a inh-2 1.1
CCCCC[C@H](O)/C=C/[C@@H]1[C@@H](C/C=C\CCCC(=O)O)[C@H](O)C[C@H]1O	none (no result: HP1b binding inh, L3MBTL1 inh-1, JMJD2A Tudor, BAZ2B inh)
CCCCN(C(=O)c1cccc(-n2cccc2)c1)c1c(N)n(Cc2ccccc2)c(=O)[nH]c1=O	L3MBTL1 inh-1 20µM, BAZ2B inh 45µM (no result: HP1b binding inh, Sfp PPTase inh, JMJD2A Tudor) | L3MBTL1 inh-2 4.2 | AlphaScreen ctr2 inactive
Cc1ccc(SCC(=O)N(C)C2CCS(=O)(=O)C2)cc1 (stereo not drawn)	none
N#Cc1ccc(-n2nnc3ccccc3c2=O)c([N+](=O)[O-])c1	none (no result: G9a inh-1, Sfp PPTase inh, L3MBTL1 inh-1, BAZ2B inh)
O=S(=O)(Nc1cc(Sc2cccc3cccnc23)c(O)c2ccccc12)c1ccc(F)cc1	HP1b binding inh 18µM, G9a inh-1 2µM, Sfp PPTase inh 10µM, L3MBTL1 inh-1 28µM, JMJD2A Tudor 18µM, BAZ2B inh inconclusive | L3MBTL1 inh-2 21 | AlphaScreen ctr2 inactive
CC(=O)Oc1cc(C(=O)OCC(=O)N2CCc3ccccc3C2)cc(OC(C)=O)c1OC(C)=O	HP1b binding inh inconclusive, L3MBTL1 inh-1 8.9µM, JMJD2A Tudor 1.6µM (no result: G9a inh-1, Sfp PPTase inh, BAZ2B inh) | L3MBTL1 inh-2 3 | AlphaScreen ctr2 inactive
O=C(OCc1ccccc1)c1cccnc1	G9a inh-1 1.4µM, Sfp PPTase inh 32µM (no result: HP1b binding inh, L3MBTL1 inh-1, JMJD2A Tudor, BAZ2B inh) | Sfp inh conf 37µM | Sfp gel assay inconclusive | G9a inh-2 2.6
Nc1c(C(=O)OCC(=O)Nc2cccc([N+](=O)[O-])c2)[nH]c(=O)[nH]c1=O	L3MBTL1 inh-1 32µM, JMJD2A Tudor 79µM (no result: G9a inh-1, Sfp PPTase inh, BAZ2B inh) | L3MBTL1 inh-2 24 | AlphaScreen ctr2 inactive
COc1ccc(-c2cc(C(F)(F)F)nc(SCCC(=O)Nc3ccc(F)cc3F)n2)cc1	none (no result: Sfp PPTase inh, L3MBTL1 inh-1)
CCN(CC(=O)Nc1c(F)cccc1F)C(=O)/C=C/c1ccc2ccccc2n1	G9a inh-1 7.1µM, L3MBTL1 inh-1 3.2µM, JMJD2A Tudor 3.5µM, BAZ2B inh 8.9µM (no result: Sfp PPTase inh) | L3MBTL1 inh-2 1.7 | AlphaScreen ctr2 inactive
CCn1c(C)nc2cc(C(=O)NNC(=O)c3ccc(C)cc3)ccc21	none (no result: Sfp PPTase inh)
O=C(O)CC/C(=C\c1cccc(NC(=O)c2ccccc2Cl)c1)c1nc2ccccc2s1	L3MBTL1 inh-1 35µM, BAZ2B inh inconclusive | L3MBTL1 inh-2 inconclusive | AlphaScreen ctr2 inactive
CCOc1cc(N2CCOCC2)c(OCC)cc1NC(=O)Cn1cnnn1	none (no result: G9a inh-1, Sfp PPTase inh, BAZ2B inh)
Cc1ccc(CN2CCSc3ccc(C(=O)N4CCN(c5cc(C)ccc5C)CC4)cc32)cc1	G9a inh-1 inconclusive (no result: Sfp PPTase inh, L3MBTL1 inh-1)
OC(CNCCc1ccccc1)COc1ccc(OCC(O)CNCCc2ccccc2)cc1 (stereo not drawn)	JMJD2A Tudor inconclusive (no result: G9a inh-1)
CCCc1cc(=O)[nH]c2nnc(SCC(=O)Nc3ccc(NC(C)=O)cc3)n12	none (no result: Sfp PPTase inh)
COc1ccc(NC(=O)c2cc(=O)c3ccc(C)c(C)c3o2)cc1Cl	none (no result: Sfp PPTase inh, L3MBTL1 inh-1)
Cc1ccc(SCC(=O)NCc2ccco2)cc1	none

Screens (PubChem BioAssay)
